Laboratory results published in PubChem BioAssay (NCI).
The panel holds about 83,000 compounds, 20% with a hit somewhere; the sample as a whole holds those more often.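 Percent growth is the endpoint: 0 to 100 indicates growth inhibition (40 means 60% inhibition), 0 means no net growth, and negative values indicate cell death.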 Unmarked numbers belong to inactive results. The source made the active and inactive calls. The calls were made as follows: active = growth percent below 10; inactive = the rest.

These compounds were tested on A549/ATCC NSCLC (assay: NCI-60 one-dose screen, 48 h (100 = growth as untreated, 0 = no growth, -100 = all killed)). Details: 10 µM unless noted.

Structure (SMILES)	growth
O=C1Nc2ccc(Br)cc2/C1=N/c1nc(-c2ccccc2)cs1	80.3%
CS(=O)(=O)c1ccc(C(=O)N/N=C/c2ccccc2Cl)cc1	78.4%
Cc1ccc(Nc2cccc3ccccc23)cc1	90.5%
CCCCc1nc(Cl)c(C2CC(c3ccc(S(N)(=O)=O)cc3)=NN2c2ccc(C#N)cc2)[nH]1 (configuration not stated)	94.6%
O/N=C1\c2ccccc2-c2ccc(Br)cc21	97.4%
CCN(CC)CCCC(C)Nc1c(-c2ccccc2)cnc2cc(Cl)ccc12 (configuration not stated)	57.1%
OC(COCc1ccccc1)COCc1ccccc1	99.9%
O=C(CC(=O)c1cccc(Cl)c1)c1cccc(Cl)c1	57.7%
O=C1CCCN1C1CCN2CCCc3cccc1c32 (configuration not stated)	107%
CC(C)(C)[Si](C)(C)OC1[C@@H](CNC(N)=O)O[C@@H](n2cnc3c(NC(=O)Nc4ccccc4)ncnc32)[C@H]1O[Si](C)(C)C(C)(C)C (some centres not stated)	37.6%
NC(CCC(=O)NC(CS)C(=O)NCC(=O)O)C(=O)O (configuration not stated)	94.2%
C/C(=N\NC(=O)CSc1nc2ccccc2c(=O)n1CCc1ccc(S(N)(=O)=O)cc1)c1ccc(Br)cc1	47.3%
CC(C)CCSc1nc(Nc2ccccc2)c(C#N)c(-c2ccc(F)cc2)n1	25.3%
CCOC(=O)C1OC2(CCCC2)OC1C(=O)OCC (configuration not stated)	102%
CS(=O)(=O)c1ccc(C(=O)N/N=C/c2ccccc2O)cc1	38.8%
O=C(NCCN1CCCC1)n1cc(-c2ccncc2)c(-c2cc(O)cc(Cl)c2)n1	101%
C[C@@H]1N=C(c2ccc3ccccc3c2)Nc2nc3ccccn3c2C1=O	39.5%
CNCCCn1c2c(c3ccc(Cl)cc3c1=O)C(=O)c1cc(OC)cnc1-2	-88.5% (active)
CC(=O)Oc1ccccc1C(=O)Nc1ncc([N+](=O)[O-])s1	51.2%
O=C1/C(=C/c2ccccc2)SC(=Nc2ccccc2)N1Nc1ccccc1	15.5%
Oc1c(C(Nc2cccc3ccccc23)c2ccccc2)ccc2cccnc12 (configuration not stated)	33.6%
COc1ccc(CC2c3cc(OC)c(OC)cc3CC[N+]2(C)CCC(=O)OCCCCCOC(=O)CC[N+]2(C)CCc3cc(OC)c(OC)cc3C2Cc2ccc(OC)c(OC)c2)cc1OC (configuration not stated)	101%
CCn1c(Cc2ccccc2Nc2c(Cl)cccc2Cl)nnc1SCC(=O)Nc1ccccc1C(F)(F)F	76.8%

The compounds below were run on 786-0 renal in the same assay as above. Details: 10 µM unless noted.

Structure (SMILES)	growth
COc1ccc(N=C2CSc3nnc(-c4cc(F)c(Cl)cc4Cl)n3N2)cc1	-44.5% (active)
Nc1c(C(=O)Nc2cccc(Cl)c2)sc2nc3c(cc12)C(=O)CCC3	47.7%
COc1ccc(CNc2c3ccccc3nc3ccc(OC)cc23)cc1	15%
CCOC(=O)c1cc(C(=O)OCC)c(C)nc1C	106%
NC(=O)N/N=C\c1ccc([N+](=O)[O-])o1	107%
Cc1ccc(NC(=O)c2sc3nc4c(cc3c2N)C(=O)CCC4)cc1Cl	104%
COc1ccc(-n2c(COc3ccc(F)cc3)n[nH]c2=S)cc1	102%
COc1ccccc1-[n+]1cc(-c2ccc(-c3ccccc3)cc2)n2c1CCCCC2	18.5%
Nc1cc(C(=O)O)cc(C(=O)O)c1	96.8%
CN(C)c1nc(-c2cccs2)n2nc(-c3ccco3)cc2n1	96.1%
O=C(Nc1cccc(-n2ccc3c(NC(=O)c4ccccc4)nccc32)c1)c1ccc(N2CCOCC2)c(C(F)(F)F)c1	-12.3% (active)
CNC(=O)c1c(NC(=O)c2ccc(C(C)C)cc2)sc2c1CCC(=O)C2	13%
CC(CN1CCN(CC(C)Nc2ccnc3cc(Cl)ccc23)CC1)Nc1ccnc2cc(Cl)ccc12 (configuration not stated)	-9.83% (active)
Cc1c2c(cc3c1[nH]c1ccccc13)C=NCC2	80.8%
CC(C)c1ccc2c(c1)CCC1C2CCCC1(C)NCc1ccccc1 (configuration not stated)	64.7%
CC1(C)OC2OC3C(CN)OC(c4ccccc4)OC3C2O1 (configuration not stated)	104%
O=C1Nc2ccc(Br)cc2/C1=N/c1nc(-c2ccccc2)cs1	85.2%
CS(=O)(=O)c1ccc(C(=O)N/N=C/c2ccccc2Cl)cc1	97.2%
Cc1ccc(Nc2cccc3ccccc23)cc1	88.9%
CCCCc1nc(Cl)c(C2CC(c3ccc(S(N)(=O)=O)cc3)=NN2c2ccc(C#N)cc2)[nH]1 (configuration not stated)	84.6%

Structure (SMILES)	growth
O/N=C1\c2ccccc2-c2ccc(Br)cc21	98.6%
CCN(CC)CCCC(C)Nc1c(-c2ccccc2)cnc2cc(Cl)ccc12 (configuration not stated)	52%
OC(COCc1ccccc1)COCc1ccccc1	108%
O=C(CC(=O)c1cccc(Cl)c1)c1cccc(Cl)c1	43%
O=C1CCCN1C1CCN2CCCc3cccc1c32 (configuration not stated)	101%
CC(C)(C)[Si](C)(C)OC1[C@@H](CNC(N)=O)O[C@@H](n2cnc3c(NC(=O)Nc4ccccc4)ncnc32)[C@H]1O[Si](C)(C)C(C)(C)C (some centres not stated)	58.8%
NC(CCC(=O)NC(CS)C(=O)NCC(=O)O)C(=O)O (configuration not stated)	109%
C/C(=N\NC(=O)CSc1nc2ccccc2c(=O)n1CCc1ccc(S(N)(=O)=O)cc1)c1ccc(Br)cc1	49.8%
CC(C)CCSc1nc(Nc2ccccc2)c(C#N)c(-c2ccc(F)cc2)n1	-9.8% (active)
CCOC(=O)C1OC2(CCCC2)OC1C(=O)OCC (configuration not stated)	100%
CS(=O)(=O)c1ccc(C(=O)N/N=C/c2ccccc2O)cc1	33%
O=C(NCCN1CCCC1)n1cc(-c2ccncc2)c(-c2cc(O)cc(Cl)c2)n1	79.2%
C[C@@H]1N=C(c2ccc3ccccc3c2)Nc2nc3ccccn3c2C1=O	69.3%
CNCCCn1c2c(c3ccc(Cl)cc3c1=O)C(=O)c1cc(OC)cnc1-2	-85.1% (active)
CC(=O)Oc1ccccc1C(=O)Nc1ncc([N+](=O)[O-])s1	-11.4% (active)
O=C1/C(=C/c2ccccc2)SC(=Nc2ccccc2)N1Nc1ccccc1	-31.4% (active)
Oc1c(C(Nc2cccc3ccccc23)c2ccccc2)ccc2cccnc12 (configuration not stated)	-13.6% (active)
COc1ccc(CC2c3cc(OC)c(OC)cc3CC[N+]2(C)CCC(=O)OCCCCCOC(=O)CC[N+]2(C)CCc3cc(OC)c(OC)cc3C2Cc2ccc(OC)c(OC)c2)cc1OC (configuration not stated)	103%
CCn1c(Cc2ccccc2Nc2c(Cl)cccc2Cl)nnc1SCC(=O)Nc1ccccc1C(F)(F)F	92%
